RORg inh – inhibitors of mouse ROR gamma transcriptional activity. P51450. Drosophila S2 Gal4-RORgamma UAS-luciferase reporter, 20 h. Potency, µM (doses to about 53.6 µM), inactives show top-dose activity change, negative = inhibition, hits mostly inhibitors. actives 5.4% (n = 310,000). AID 2551; also: nearly all actives have a fitted effect of over 60% in size
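ROR gamma transcriptional activity was tracked as Gal4-UAS luciferase output in stably transfected Drosophila Schneider cells, with compound added 1 hr before 700 uM copper sulfate induction and a 20 hr ambient-temperature incubation.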
NPSR antag – blocks cAMP signaling of the human neuropeptide S receptor | Q6W5P4 | CHO-NPSR cells, cAMP TR-FRET, antagonist mode | Potency, µM (titrated, usually from 38.3 µM), for the others: at the top dose activity change, negative = inhibition, hits mostly inhibitors | actives 1% (n = 220,000) | AID 1461; also: nearly all actives have a fitted effect of over 50% in size
Target sequence (Q6W5P4 whole entry, looked up): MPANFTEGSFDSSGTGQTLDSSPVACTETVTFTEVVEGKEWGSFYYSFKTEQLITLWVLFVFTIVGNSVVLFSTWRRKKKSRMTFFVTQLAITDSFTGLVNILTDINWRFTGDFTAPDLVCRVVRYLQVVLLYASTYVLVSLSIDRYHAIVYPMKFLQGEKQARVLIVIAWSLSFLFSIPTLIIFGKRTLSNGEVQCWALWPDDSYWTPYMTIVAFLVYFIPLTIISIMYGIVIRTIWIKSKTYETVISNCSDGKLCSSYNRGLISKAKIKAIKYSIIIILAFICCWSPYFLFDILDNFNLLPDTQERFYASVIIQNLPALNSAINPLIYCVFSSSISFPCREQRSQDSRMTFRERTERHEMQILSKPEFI
Gal4-VP16 FLuc – Gal4-VP16 reporter inhibition counter-screen; actives 3.5% (n = 310,000); AID 2546; Drosophila S2 Gal4-VP16 UAS-luciferase, luminescence, 20 h; Potency, µM (highest dose often 53.6 µM), without a hit: top-dose activity, negative = inhibition, hits mostly inhibitors;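 also: Gal4-VP16 expression switched on by copper sulfate through the metallothionein promoter; nearly all actives have a fitted effect of over 50% in size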
B2AR arrestin – recruits beta-arrestin to the human beta2-adrenergic receptor. beta-arrestin recruitment to beta2AR, cell-based reporter. Potency, µM (titrated, usually from 46.1 µM), for inactives: at the highest dose activation, hits mostly activators. actives 0.02% (n = 330,000). AID 492947;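 also: 0% = DMSO controls and full agonism = EC100 isoproterenol or metaproterenol; nearly all actives have a fitted effect of over 65% in size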
An asterisk follows results filed as active; ? = inconclusive; / = no result given; [ ] = remark or other dose. Shown are actives, neighbours in structure and some others; about 5.7% of the full set was active somewhere. Calls follow the shape of the dose curve; as a rule, active = well fitted curve in the direction sought with a large enough effect; inconclusive = small, poorly fitted or top-dose-only effect, or another doubt; inactive = no such curve, though single readings can be large; an effect the other way counts as inactive or inconclusive. Unless noted, % is scaled to controls: 0 for no effect and ±100 for the full control effect; potency is read from the fitted curve at half-maximal effect.

SMILES | RORg inh | NPSR antag | Gal4-VP16 FLuc | B2AR arrestin
Cc1cc(C)nc(N/N=C/c2ccc(Cl)cc2)n1 | 10% | 0% | -11% | 0%
Cc1nc(N2CCC(C)CC2)c2oc3ccccc3c2n1 | 13µM* | ? | ? | -1%
Cc1ccc(N=Cc2c(C)[nH]n(-c3nc4ccccc4[nH]3)c2=O)cc1 | 2.8µM* | 12% | 11µM* | 0%
O=C(Nc1ccnn1C1CCN(Cc2cccc(OCCO)c2)CC1)C1CC1 | 0% | / | 0% | -1%
O=C(NCc1ccccc1)C(=O)Nc1nccs1 | 26% | 11% | 24% | 0%
N#Cc1ccc(CN2CC3(CCN(C(=O)c4csnn4)CC3)C2)cc1 | -7% | / | 5% | /
COC(=O)C1=C(C)NC(=S)NC1/C=C/c1ccccc1 (stereo unspecified) | 6.3µM* | -32% | 16µM* | 0%
CC(C)(C)C(=O)COC(=O)c1cc(-c2cccnc2)nc2ccccc12 | ? | -31% | 35µM* | 0%
O=C(CSc1ncnc2c1nnn2Cc1ccccc1F)NCC1CCCO1 (stereo unspecified) | 13µM* | / | -29% | -1%
O=C1CC(=O)N(CCc2ccccc2)C(=O)N1CCc1ccccc1 | ? | -13%[46.1 µM] | -6% | -1%
O=C1NN(C(=O)Nc2ccc(Br)cc2)C(c2ccccc2)C1c1ccccc1 (stereo unspecified) | 8% | / | 5% | /
COc1ccc2nc(NC(=O)c3ccc(NC(=O)C4CCCO4)cc3)sc2c1 (stereo unspecified) | -21% | / | -17% | 0%
CC(OC(=O)c1ccc(S(=O)(=O)N2CCCCC2)cc1)C(=O)NC1CCCCC1C (stereo unspecified) | 12% | / | 5% | 0%
c1csc(CCNc2ncnc3sc4c(c23)CCC4)c1 | -43% | -17%[46.1 µM] | 11µM* | -1%
Cc1ccc(C(C)C)cc1NC(=O)Nc1ccc([N+](=O)[O-])cc1 | 35µM* | 10µM* | 13µM* | -1%
Cc1nn(-c2ccccc2)c(Cl)c1C(=O)NC1CCCCC1 | 19% | 30% | 3% | -1%
Cc1cccc(C(=O)n2c(=S)nc3cc(C)ccn32)c1 | ? | 5% | ? | -1%
COc1ccc(CCNC(=O)C(=O)NCC2OCCN2S(=O)(=O)c2ccc(C)cc2)cc1OC (stereo unspecified) | 6% | / | 10µM* | -1%
Cc1ccc(C(=O)Nc2cccc(C(F)(F)F)c2)cc1NC(=O)c1csc(-c2ccncc2)n1 | -17% | -32% | 2% | 0%
Cc1ccc(C)c2sc(NC(=O)C3CC3)nc12 | -27% | / | 4% | 0%
O=C(COc1ccccc1)NNC(=S)NC(=O)c1ccccc1 | 6.3µM* | -1% | 11µM* | 0%
C/C(=N\NC(=O)c1cc(-c2cccc([N+](=O)[O-])c2)n[nH]1)c1ccccc1O | 3.2µM* | -4% | 18µM* | 0%
CS(=O)(=O)c1ccc(-c2cn3cc(C(=O)O)ccc3n2)cc1 | 7.9µM* | 11% | 10µM* | 0%
O=C(O)c1ccc(N2C(=O)/C(=C/c3ccc(-c4ccc([N+](=O)[O-])cc4)o3)C=C2c2ccccc2)cc1 | -1% | 10µM* | 0% | 0%
CCn1c(=O)c(C(=O)NCc2ccccc2Cl)c(O)c2ccccc21 | ? | / | 20µM* | 0%
SMILES | RORg inh | NPSR antag | Gal4-VP16 FLuc | B2AR arrestin
O=c1[nH]c(=S)[nH]c2sc3c(c12)CCCCCC3 | 14µM* | / | ? | -1%
O=C(NC(=S)N1CCCc2ccccc21)c1ccc([N+](=O)[O-])cc1 | ? | -18%[46.1 µM] | 6.3µM* | 0%
CS(=O)(=O)c1ccc(Cn2c3c(c4cc(F)cc(F)c42)CCC[C@H]3CC(=O)O)cc1 | 30% | / | ? | /
Cc1nnc(SCC(=O)Nc2sccc2C(N)=O)n1Cc1ccccc1 | 4.5µM* | -8%[46.1 µM] | -6% | 0%
CN1CCN(c2ncc3nc(-c4cccs4)c(=O)n(C[C@H]4CCCO4)c3n2)CC1 | -8% | / | 11% | /
Cc1cc(=S)[nH]c2c(C)cccc12 | 11µM* | -1%[46.1 µM] | ? | 11%
Cn1cc(/C=N/NC(=O)COc2ccccc2[N+](=O)[O-])c2ccccc21 | ? | 11% | 13µM* | 0%
CCNc1ncc2nc(-c3ccc(OC)cc3)c(=O)n(Cc3cccc(OC)c3)c2n1 | 2% | / | 0% | /
CC(=O)NC(=S)Nc1ccccc1C(=O)NC1CCCCC1 | -3% | 15% | 4% | -1%
Cc1c(-n2c(-c3ccccc3Cl)n[nH]c2=S)c(=O)n(-c2ccccc2)n1C | -29% | 5% | 8% | 0%
COc1ccc(Sc2cc(C(F)(F)F)nc(-c3ccccn3)n2)cc1 | 4µM* | -11%[46.1 µM] | 11µM* | 0%
Cc1nnsc1C(=O)NC1CCCc2c1cnn2-c1ccccc1F (stereo unspecified) | 17% | / | 10µM* | 0%
CCOC(=O)C(NC(=O)c1cccc(Cl)c1)(OCc1ccc(F)cc1)C(F)(F)F (stereo unspecified) | ? | -19% | 20µM* | 2%
N/C(=N\N=C\c1ccc(O)c(O)c1)c1nonc1N | 10µM* | -13% | ? | 0%
CN(C)S(=O)(=O)c1ccc(NC(=O)COc2cccc3c2OC(C)(C)C3)cc1 | / | / | / | 0%
COc1ccc(N)c2c1C(=O)c1ccccc1C2=O | -28% | 13µM* | -23% | -3%
c1ccc2c(c1)CCN(c1nc(CN3CCOCC3)nc3sc4c(c13)CCCC4)C2 | 11µM* | -59% | ? | -1%
COc1ccc(Cc2nnc(NC(=O)Nc3ccc(C)cc3)s2)cc1OC | 0% | / | 5% | 0%
CC[C@@]1(c2ccccc2)NC(=O)N(C)C1=O | -5%[10 µM] | / | -2% | /
CC[C@H](C)N(C)C(=O)c1cc2ccccc2c(-c2ccccc2Cl)n1 | 34% | / | -1% | /
C/C(=N\NC(=O)c1cccc2ccccc12)c1ccccn1 | / | / | / | 0%
COc1ccccc1C(=O)N/N=C(\C)c1ccc(NC(=O)Cc2ccccc2)cc1 | 18% | / | 7.9µM* | 0%
Cc1ccc(OCCCOc2cccc3cccnc23)cc1C | 14µM* | -17%[46.1 µM] | ? | 0%
C=CCN1C(c2cccc(C(F)(F)F)c2)=CS/C1=C(/C#N)c1nnc(N2CCOCC2)n1-c1ccccc1 | ? | -39% | -16% | 2%
C/C(=N\NC(=O)c1ccc(C)cc1C)c1ccc2c(c1)OCO2 | -40% | 10% | 13% | 0%
O=S(=O)(Nc1ccc(-n2cnnn2)cc1)c1ccc(F)c(F)c1F | 9% | -8% | 3% | 1%
CC12CCC(=O)N1C(C(=O)Nc1nc3c(F)cc(F)cc3s1)CS2 (stereo unspecified) | -31% | / | 3.5µM* | 0%
Cc1cccc(NC(=S)NCCc2ccccn2)c1 | ? | 50% | ? | 8%

Compound activity from PubChem BioAssay.
